From PubChem BioAssay AID463212 (Sanford-Burnham Center for Chemical Genomics, 2010)
In all, about 330,000 compounds went through this assay and about 4,400 (1.3%) were called active. Shown is part of a subset that was picked to be rich in actives. A number with no mark means an inactive call.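 How the source made its calls: active means growth inhibition of the mutant yeast at or above 50%; inactive means the rest.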

assay: growth inhibition of tim23-1 ts yeast – luminescence, uHTS, primary screen (AID 463212);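 further: temperature-sensitive mutant grown at 25 °C; plate controls were DMSO-treated mutant yeast for no effect and medium wells lacking yeast for full effect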; details: S. cerevisiae tim23-1 growth, BacTiter-Glo luminescence, 24 h; at 20 µM; stronger effect = higher value

Compound	inhibition
COc1ccc(Oc2coc3cc(OC(=O)c4cncc(Br)c4)ccc3c2=O)cc1	-12.3%
CCCCC(NC(=O)c1cccc(Br)c1)C(=O)O (stereo not given)	4.77%
CC(=O)N1CCOc2ccc(S(=O)(=O)N3CCN(c4cccc(C(F)(F)F)c4)CC3)cc21	36.1%
CC(=O)Nc1ccc(NC(=O)COC(=O)C2CCC(C(C)(C)C)CC2)cc1 (stereo not given)	32.6%
CCN(CC)CC(=O)Nc1sc2c(c1C(=O)c1ccccc1C)CCC2	32.5%
O=C(Nc1ccc(Cl)cc1)Nc1nnc(/C=C/c2ccccc2)s1	-4.19%
O=C(CSc1ncn[nH]1)NCc1ccc2c(c1)OCO2	-3.54%
COc1cccc(CN2C(=O)CCC2(C)C(=O)NC2CCCCCC2)c1 (stereo not given)	-1.86%
COc1ccc(C2/C(=C(/O)c3ccccc3)C(=O)C(=O)N2C)c(OC)c1 (stereo not given)	12%
COc1ccc(CN(C)C(C)C(=O)NC2CCCc3ccccc32)cc1 (stereo not given)	24.3%
O=C(Nc1ccncc1)c1ccc(Cl)c([N+](=O)[O-])c1	-42.5%
S=C(Nc1ccc(Br)cc1)NC1CCN(Cc2ccccc2)CC1	3.13%
Cc1oc2c(c1C(=O)N1CCOCC1)C(=O)c1ccccc1C2=O	69% (active)
Cc1cc(C)cc(OCC(=O)O/N=C(\N)Cc2ccc([N+](=O)[O-])cc2)c1	26.9%
O=S(=O)(Nc1nccs1)c1ccc2c(c1)OCCO2	12.7%
CCn1c(=O)c(C(=O)NCc2ccc3c(c2)OCO3)c(O)c2ccccc21	28.6%
CCOc1ccc(OCC(=O)Nc2c3c(nn2C(C)(C)C)CS(=O)(=O)C3)cc1	11.1%
Cc1c([N+](=O)[O-])c(N)nn1C	-8.73%
O=S(=O)(c1ccc(SCc2ccc(Br)cc2)nc1)N1CCOCC1	6.55%
CCc1nnc(NS(=O)(=O)c2ccc(NC(=O)c3cccc(OC(F)(F)C(F)F)c3)cc2)s1	-1.08%
Cc1ccc2cc3cc(C(=O)N4CCCCCC4)oc3nc2c1	53.8% (active)
CCCC(C)c1nnc(NC(=O)C2CC(=O)N(c3ccc(OCC)cc3)C2)s1 (stereo not given)	16%
COc1ccc2c(c1)C(NS(=O)(=O)OCC(Cl)(Cl)Cl)CCC2 (stereo not given)	55.4% (active)
O=C(c1ccncc1)N1CCN(S(=O)(=O)c2cccc([N+](=O)[O-])c2)CC1	3.41%
C=C(C)C(=O)O[C@H]1C/C(C)=C\C(=O)/C=C(\C)[C@H](O)[C@@H]2OC(=O)C(=C)[C@@H]21	4.97%

Compound	inhibition
COC(=O)c1cn(C)c2ccc(S(=O)(=O)N3CC(C)CC(C)C3)cc2c1=O (stereo not given)	17.1%
COC(=O)c1cc(OCC(=O)NC2CCCc3ccccc32)cc(C(=O)OC)c1 (stereo not given)	16.8%
CCSC1(SCC)N=C(N)C2(C#N)C(c3ccccc3)NC(C)=CC12C#N (stereo not given)	9.77%
Cc1cc(=O)oc(C)c1C(=O)NC1CC(C)(C)NC(C)(C)C1	13.7%
Cc1cc(NC(=O)CSC2=NS(=O)(=O)c3cc(Cl)ccc3N2)no1	11.8%
CC(C)OC(=O)Cn1nc(C(F)(F)F)c2c1CCCC2	-5.77%
CC(C)NC(=O)NNc1c(Cl)cncc1Cl	2.69%
COc1ccccc1NC(=O)c1ccc(N2CC3CC(C2)c2cccc(=O)n2C3)c(NC(=O)c2cccnc2)c1 (stereo not given)	-0.075%
CN(C)C(=O)c1cc(Br)ccc1Cl	-8.05%
C/C(=N\NC(=O)c1ccc(NS(=O)(=O)c2cccs2)cc1)c1ccc2ccccc2c1	10.6%
CC1CCCCC1NC(=O)CCS(=O)(=O)c1cccc2nonc12 (stereo not given)	4.3%
CCOc1cc(/C=C2\SC(N3CCCC(C)C3)=NC2=O)ccc1O (stereo not given)	51.4% (active)
Cc1cccc(NC(=O)c2nc(S(=O)(=O)Cc3ccccc3)ncc2Cl)c1	75.9% (active)
N#Cc1cccc(CSc2ncnc(N)n2)c1	10.7%
Cc1ccc(S(=O)(=O)N[C@@H](Cc2ccccc2)C(=O)N2CCC(C(=O)N[C@H](C(=O)O)C(C)O)CC2)cc1 (stereo not given in full)	0.987%
O=C1CSC(=S)N1c1ccc(Cl)c(Cl)c1	53.7% (active)
CC(C)Cn1c(N)c(C(=O)NCc2cccs2)c2nc3ccccc3nc21	59.9% (active)
CCc1ccc2oc(-c3ccc(N)cc3)nc2c1	65.6% (active)
CC(=O)NC1CCN(CC(=O)Nc2nccs2)CC1	8.15%
CN1CN(C)c2ccc([N+](=O)[O-])c3cccc1c23	9.47%
CCc1ccc2c(c1)C1(NN=C(c3ccccc3)S1)C(=O)N2 (stereo not given)	52.6% (active)
Cc1c(S(=O)(=O)NCc2ccccc2)c(=O)n(C)c(=O)n1C	4.82%
COc1ccc(N2C(=O)CC(Sc3n[nH]c(-c4ccc(C)cc4)n3)C2=O)cc1 (stereo not given)	28.8%
CCOC(=O)Nc1ccc2c(c1)N(C(=O)CN1CCN3CCCC3C1)c1ccccc1CC2 (stereo not given)	11.3%
CC(=O)N1CC(=O)N(CC(=O)Nc2ccc(Br)cc2)C1=S	10.5%
